Among the data in PubChem BioAssay (EPA / NIEHS) are AC50 and outcome values, retold here.

Records with an inconclusive call do not appear. Some structures have more than one record in an assay (separate samples or runs), and their calls can disagree. Activity calls are given as the source filed them. How the source made its calls: active means hit-call score of the fitted dose curve at least 0.9, where 1 is the maximum; inconclusive means response in the unintended direction; inactive means score below 0.9.

Sequence of chimpanzee Androgen Receptor (AR), AR (gene 747460) (O97775 whole entry, looked up): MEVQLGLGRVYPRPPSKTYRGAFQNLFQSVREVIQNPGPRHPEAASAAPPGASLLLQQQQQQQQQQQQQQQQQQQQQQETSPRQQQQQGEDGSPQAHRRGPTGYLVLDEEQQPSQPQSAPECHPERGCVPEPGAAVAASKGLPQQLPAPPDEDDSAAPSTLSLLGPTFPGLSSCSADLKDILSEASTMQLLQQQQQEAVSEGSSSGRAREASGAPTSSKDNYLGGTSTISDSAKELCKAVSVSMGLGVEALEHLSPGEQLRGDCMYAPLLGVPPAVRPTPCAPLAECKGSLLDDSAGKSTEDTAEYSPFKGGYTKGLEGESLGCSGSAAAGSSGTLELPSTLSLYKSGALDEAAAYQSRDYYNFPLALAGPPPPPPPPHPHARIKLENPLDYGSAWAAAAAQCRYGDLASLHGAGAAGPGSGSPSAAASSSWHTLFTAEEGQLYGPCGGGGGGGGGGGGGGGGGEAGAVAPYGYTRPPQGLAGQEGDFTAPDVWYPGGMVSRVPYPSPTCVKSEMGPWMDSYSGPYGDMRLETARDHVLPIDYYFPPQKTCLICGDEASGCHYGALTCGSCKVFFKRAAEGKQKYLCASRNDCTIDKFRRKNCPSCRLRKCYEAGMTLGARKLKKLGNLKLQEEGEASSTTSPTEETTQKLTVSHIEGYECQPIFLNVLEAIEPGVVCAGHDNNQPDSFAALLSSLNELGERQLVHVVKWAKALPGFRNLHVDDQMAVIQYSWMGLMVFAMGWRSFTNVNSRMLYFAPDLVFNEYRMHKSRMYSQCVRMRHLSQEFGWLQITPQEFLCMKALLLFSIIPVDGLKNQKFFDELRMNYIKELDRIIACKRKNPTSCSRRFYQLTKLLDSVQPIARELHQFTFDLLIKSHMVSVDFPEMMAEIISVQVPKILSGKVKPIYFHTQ
Sequence of bovine Estrogen Receptor (ER), ESR1 (gene 407238) (P49884 whole entry, looked up): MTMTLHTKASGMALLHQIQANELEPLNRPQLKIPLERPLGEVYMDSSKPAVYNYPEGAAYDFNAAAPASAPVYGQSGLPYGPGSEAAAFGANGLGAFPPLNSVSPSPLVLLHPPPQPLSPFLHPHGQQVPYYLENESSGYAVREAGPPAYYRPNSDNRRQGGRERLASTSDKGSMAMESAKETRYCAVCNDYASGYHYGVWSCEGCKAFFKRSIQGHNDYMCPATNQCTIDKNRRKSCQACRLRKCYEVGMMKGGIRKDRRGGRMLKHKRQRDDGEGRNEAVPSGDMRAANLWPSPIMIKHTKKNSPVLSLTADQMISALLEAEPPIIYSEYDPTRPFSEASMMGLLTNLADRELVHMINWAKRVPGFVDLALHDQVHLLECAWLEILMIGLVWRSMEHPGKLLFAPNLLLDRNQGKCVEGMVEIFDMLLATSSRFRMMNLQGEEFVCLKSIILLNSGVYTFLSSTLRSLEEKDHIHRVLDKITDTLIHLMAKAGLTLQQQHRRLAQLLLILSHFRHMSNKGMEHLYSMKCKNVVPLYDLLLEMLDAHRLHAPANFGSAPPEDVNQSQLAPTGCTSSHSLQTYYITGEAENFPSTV
Sequence of human Constitutive Androstane Receptor (CAR), NR1I3 (gene 9970) (Q14994 whole entry, looked up): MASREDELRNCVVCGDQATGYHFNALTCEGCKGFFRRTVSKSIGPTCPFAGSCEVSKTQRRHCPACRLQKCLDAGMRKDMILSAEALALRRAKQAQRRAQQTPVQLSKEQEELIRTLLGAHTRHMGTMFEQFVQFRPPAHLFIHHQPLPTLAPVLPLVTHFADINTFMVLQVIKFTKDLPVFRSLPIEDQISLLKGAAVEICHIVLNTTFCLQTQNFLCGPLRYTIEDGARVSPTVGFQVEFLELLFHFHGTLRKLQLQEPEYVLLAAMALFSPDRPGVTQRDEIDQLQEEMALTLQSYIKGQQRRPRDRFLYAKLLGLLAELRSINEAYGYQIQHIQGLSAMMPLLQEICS

One experiment concerns the target human Constitutive Androstane Receptor (CAR), NR1I3 (gene 9970) (UniProt Q14994). As to the kind of experiment: NVS_NR_hCAR_Antagonist: NovaScreen (NVS) Nuclear Receptor Binding Assay for human Constitutive Androstane Receptor Antagonism (CAR) (AID 2283344). In a few lines:
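Cell-free TR-FRET binding read 1 h after dosing, antagonist mode; loss of signal versus DMSO baseline. Primary screen in duplicate at a single 25 uM; actives retested in concentration series.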
With `O=C(N[C@@H](c1ccccc1)[C@@H]1CCCCN1)c1cccc(C(F)(F)F)c1Cl`, the AC50 is 25 µM (active).
For the molecule `O=C1NC(=O)C(c2ccccc2)(c2ccccc2)N1`, the call was inactive.
Take `CCN(CC)CCOc1ccc(C(=C(Cl)c2ccccc2)c2ccccc2)cc1`: the AC50 was 34 µM (active).
Regarding `COc1ccc(OC(F)(F)F)cc1CN[C@H]1CCCN[C@H]1c1ccccc1`, the call was inactive.

For the next experiment, the target named is bovine Estrogen Receptor (ER), ESR1 (gene 407238) (UniProt P49884). Put plainly: NVS_NR_bER: NovaScreen (NVS) Nuclear Receptor Binding Assay for bovine Estrogen Receptor (ER) (AID 2283345).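 Further: actives lower the bound radioligand count which means they displace the ER ligand.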 In a few lines:
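Displacement of a radioligand from estrogen receptor in bovine uterine membrane preparations; scintillation signal taken at 18 hours, DMSO as baseline. Single-concentration duplicates (25 uM) preceded concentration-response follow-up of actives.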
Consider `CC(=O)[C@@]1(O)CC[C@H]2[C@@H]3CCC4=CC(=O)CC[C@]4(C)[C@H]3CC[C@@]21C`, for which the AC50 was 15.4 µM (active) and the outcome was inactive.
As to `CCCCC(CC)COC(=O)CCCCCCCC(=O)OCC(CC)CCCC` (configuration not stated), the call was inactive.
Same read-out and setting: the result for `Cc1c(C)c2c(c(C)c1O)CCC(C)(COc1ccc(CC3SC(=O)NC3=O)cc1)O2` (configuration not stated) reads “inactive”; that for `Cc1cc(Cc2ccc(N)c(C)c2)ccc1N`, “inactive”.
Still for that read-out and setting: the result for `CCC(C)N(C)C(=O)c1cc2ccccc2c(-c2ccccc2Cl)n1` (configuration not stated) reads “inactive”; that for `O=Cc1ccccc1C=O`, “inactive”.
On the same count and under the same terms, the result for `O=[Si]=O` reads “inactive”.
On to `Cc1ccc(-c2cc(C(F)(F)F)nn2-c2ccc(S(N)(=O)=O)cc2)cc1`, for which the call was inactive.

In the next experiment the target is chimpanzee Androgen Receptor (AR), AR (gene 747460) (UniProt O97775). As to the kind of experiment: NVS_NR_cAR: NovaScreen (NVS) Nuclear Receptor Binding Assay for chimpanzee Androgen Receptor (AR) (AID 2283346).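 Further: radioligand displacement from AR measured by scintillation counting in a cell-free assay; a loss of bound radioligand signal versus DMSO counts as binding.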 In a few lines:
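Radioligand binding to chimpanzee AR expressed in Sf9/Sf21 cells, cell-free, measured 72 h after dosing by lysate-based scintillation counting. Loss of signal vs DMSO; initial duplicate screen at 25 uM, actives retested in concentration series.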
In the case of `CCc1cc(C2=C(C(=O)O)N(c3ccccc3C(F)(F)F)S(=O)(=O)c3ccccc32)cc2c1OCO2`, the AC50 is 25 µM (active).
As for `CC(=O)CC(c1ccccc1)c1c(O)c2ccccc2oc1=O` (configuration not stated), the result was inactive.
Regarding `CC(=O)[C@@]1(O)CC[C@H]2[C@@H]3CCC4=CC(=O)CC[C@]4(C)[C@H]3CC[C@@]21C`, the half-maximal activity concentration (AC50) was 0.49 µM (active) and the outcome was inactive.
Regarding `CCCCC(CC)COP(=O)(OCC(CC)CCCC)OCC(CC)CCCC` (configuration not stated), the concentration at half-maximal activity (AC50) was 18.1 µM (active).
Take `S=c1[nH]c2ccccc2s1`: the result was inactive.
Turning to `Cc1cc(Cc2ccc(N)c(C)c2)ccc1N`, the AC50 is 25 µM (active).
The same measure, in the same setting: the result for `O=Cc1ccccc1C=O` reads 25 µM (active); that for `CCN(CC)CCOc1ccc(C(=C(Cl)c2ccccc2)c2ccccc2)cc1`, 4.82 µM (active); that for `COC(=O)[C@H]1[C@H]2C[C@@H]3c4[nH]c5cc(OC)ccc5c4CCN3C[C@H]2C[C@@H](OC(=O)c2cc(OC)c(OC)c(OC)c2)[C@@H]1OC`, 19.2 µM (active).

Another experiment concerns the target Estrogen receptor (Homo sapiens) (UniProt P03372). Put plainly: NVS_NR_hER: NovaScreen (NVS) Nuclear Receptor Binding Assay for human Estrogen Receptor (ER) (AID 2283348). Put shortly: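 Radioligand competitive displacement binding to estrogen receptor from MCF7 extract, cell-free; 18 h after dosing, scintillation read-out. Primary screen in duplicate at 25 uM; actives followed up in concentration series; loss of signal vs DMSO.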
With `Cc1ccc(C(C)(C)C)c(O)c1`, the result was inactive.
Take `Nc1nc(=S)c2[nH]cnc2[nH]1`: the outcome was inactive.
For `CSc1ccc(Oc2ccc(S(N)(=O)=O)cc2CN(C)C)cc1C`, the call was inactive.
Still for that read-out and setting: the result for `Cc1c(C)c2c(c(C)c1O)CCC(C)(COc1ccc(CC3SC(=O)NC3=O)cc1)O2` (configuration not stated) reads “inactive”.
Still for that read-out and setting: the result for `CCC(C)N(C)C(=O)c1cc2ccccc2c(-c2ccccc2Cl)n1` (configuration not stated) reads “inactive”; that for `O=Cc1ccccc1C=O`, “inactive”.
Regarding `CC(C)OC(=O)C(C)(C)Oc1ccc(C(=O)c2ccc(Cl)cc2)cc1`, the outcome was inactive.
On to `Cc1ccc(-c2cc(C(F)(F)F)nn2-c2ccc(S(N)(=O)=O)cc2)cc1`, for which the molecule was called inactive.

A further experiment shares this target. Put plainly: OT_ER_ERaERa_1440: Odyssey Thera (OT) 24-hour HEK293T Protein-Complementation Assay for Estrogen Receptor-alpha/-alpha Homodimer (AID 2283349).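 Further: hits raise fluorescence above DMSO for agonists and antagonists alike.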 In a few lines: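 HEK293T cells stably expressing the human ER alpha ligand-binding domain (aa 310-547) as a homodimer PCA were dosed for 24 hours. Fluorescence intensity was read by laser scanning cytometry, and gain of signal was fitted relative to DMSO vehicle.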
For the molecule `Cc1ccc(C(C)(C)C)c(O)c1`, the result was inactive.
On to `CCCCc1nc2cccnc2n1Cc1ccc(-c2ccccc2-c2nnn[nH]2)cc1`, for which the result was inactive.
As to `Nc1nc(=S)c2[nH]cnc2[nH]1`, the call was inactive.
Take `O=C1CCCCC1`: the molecule was classed as inactive.
In the case of `O=C(N[C@@H](c1ccccc1)[C@@H]1CCCCN1)c1cccc(C(F)(F)F)c1Cl`, the result was inactive.
Same read-out and setting: for `CSc1ccc(Oc2ccc(S(N)(=O)=O)cc2CN(C)C)cc1C` the value was “inactive”; for `CC(C)c1cccc(C(C)C)c1`, “inactive”.
Same read-out and setting: the result for `Cc1c(C)c2c(c(C)c1O)CCC(C)(COc1ccc(CC3SC(=O)NC3=O)cc1)O2` (configuration not stated) reads “inactive”; that for `CCC(C)N(C)C(=O)c1cc2ccccc2c(-c2ccccc2Cl)n1` (configuration not stated), “inactive”; that for `O=Cc1ccccc1C=O`, “inactive”.
`O=C(O)CN(CC(=O)O)CC(=O)O`: the half-maximal activity concentration (AC50) was 10.9 µM (active).
On to `O=[Si]=O`, for which the molecule was called inactive.
Turning to `c1ccc2occc2c1`, the molecule was called inactive.
Still for that read-out and setting: the result for `CC(C)OC(=O)C(C)(C)Oc1ccc(C(=O)c2ccc(Cl)cc2)cc1` reads “inactive”; that for `COc1ccc(OC(F)(F)F)cc1CN[C@H]1CCCN[C@H]1c1ccccc1`, “inactive”; that for `CCCCCCCCCC[N+](C)(C)[O-]`, “inactive”.

The target in the next experiment is Bile acid receptor (Homo sapiens) (UniProt Q96RI1). Put plainly: NVS_NR_hFXR_Antagonist: NovaScreen (NVS) Nuclear Receptor Binding Assay for human Farnesoid X Receptor Antagonism (FXR) (AID 2283350). In a few lines: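 Cell-free TR-FRET ligand-binding read-out on human FXR (NR1H4) in antagonist mode, measured 1 h after dosing. Primary screen in duplicate at 25 uM, actives retested in concentration series; signal loss scored versus DMSO.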
Sequence of Bile acid receptor (Homo sapiens) (Q96RI1 whole entry, looked up): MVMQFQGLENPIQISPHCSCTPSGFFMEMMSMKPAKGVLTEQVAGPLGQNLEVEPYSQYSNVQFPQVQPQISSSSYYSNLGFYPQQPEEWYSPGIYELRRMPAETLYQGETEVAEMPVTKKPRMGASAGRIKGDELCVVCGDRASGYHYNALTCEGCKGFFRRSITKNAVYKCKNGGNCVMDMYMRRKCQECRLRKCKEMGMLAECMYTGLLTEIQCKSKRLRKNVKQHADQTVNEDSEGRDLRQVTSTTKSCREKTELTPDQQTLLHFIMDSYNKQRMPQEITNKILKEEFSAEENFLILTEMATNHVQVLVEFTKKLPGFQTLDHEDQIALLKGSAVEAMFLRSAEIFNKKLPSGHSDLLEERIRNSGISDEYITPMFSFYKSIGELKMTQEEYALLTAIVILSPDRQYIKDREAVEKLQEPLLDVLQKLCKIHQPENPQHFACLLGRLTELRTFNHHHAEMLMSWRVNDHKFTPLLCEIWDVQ
With `CCCCc1nc2cccnc2n1Cc1ccc(-c2ccccc2-c2nnn[nH]2)cc1`, the molecule was called inactive.
In the case of `CCN(CC)CCOc1ccc(C(=C(Cl)c2ccccc2)c2ccccc2)cc1`, the concentration at half-maximal activity (AC50) was 13.5 µM (active).
With `CC(C)OC(=O)C(C)(C)Oc1ccc(C(=O)c2ccc(Cl)cc2)cc1`, the result was inactive.
Consider `COc1ccc(OC(F)(F)F)cc1CN[C@H]1CCCN[C@H]1c1ccccc1`, for which the concentration at half-maximal activity (AC50) was 40.2 µM (active).

The target in another experiment is Estrogen receptor (Homo sapiens) (UniProt P03372). As to the kind of experiment: OT_ER_ERaERa_0480: Odyssey Thera (OT) 8-hour HEK293T Protein-Complementation Assay for Estrogen Receptor-alpha/-alpha Homodimer (AID 2283351).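 Further: rise in fluorescence from reassembled reporter fragments on ERα LBD homodimer in nucleus or whole cell.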 Put shortly: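 Binding reporter in which dimerisation of ERα LBD (aa 310-547) fusions reconstitutes a fluorescent reporter in HEK293T cells. Compounds incubated 8 h; mean fluorescence intensity increase versus DMSO scored.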
Sequence of Estrogen receptor (Homo sapiens) (P03372 whole entry, looked up, the tested form may be a part): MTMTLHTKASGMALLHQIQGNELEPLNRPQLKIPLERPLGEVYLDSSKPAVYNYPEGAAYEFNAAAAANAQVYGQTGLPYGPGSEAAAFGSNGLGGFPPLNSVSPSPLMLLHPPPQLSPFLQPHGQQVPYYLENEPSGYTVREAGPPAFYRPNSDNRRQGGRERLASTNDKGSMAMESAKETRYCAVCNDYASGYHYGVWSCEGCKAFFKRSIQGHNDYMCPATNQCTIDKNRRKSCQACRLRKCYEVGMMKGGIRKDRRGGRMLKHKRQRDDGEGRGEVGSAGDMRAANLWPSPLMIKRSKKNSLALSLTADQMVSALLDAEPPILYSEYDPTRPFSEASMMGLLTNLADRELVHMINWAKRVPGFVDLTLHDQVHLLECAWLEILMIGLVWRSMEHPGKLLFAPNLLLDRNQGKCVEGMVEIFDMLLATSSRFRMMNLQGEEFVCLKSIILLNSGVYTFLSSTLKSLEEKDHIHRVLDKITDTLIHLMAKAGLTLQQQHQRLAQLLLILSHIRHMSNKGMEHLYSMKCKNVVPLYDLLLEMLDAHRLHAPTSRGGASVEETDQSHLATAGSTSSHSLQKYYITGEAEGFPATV
In the case of `Cc1ccc(C(C)(C)C)c(O)c1`, the result was inactive.
For the molecule `CCCCc1nc2cccnc2n1Cc1ccc(-c2ccccc2-c2nnn[nH]2)cc1`, the result was inactive.
Regarding `Nc1nc(=S)c2[nH]cnc2[nH]1`, the result was inactive.
On the same count and under the same terms, for `O=C1CCCCC1` the value was “inactive”; for `O=C(N[C@@H](c1ccccc1)[C@@H]1CCCCN1)c1cccc(C(F)(F)F)c1Cl`, “inactive”.
The same measure, in the same setting: for `CSc1ccc(Oc2ccc(S(N)(=O)=O)cc2CN(C)C)cc1C` the value was “inactive”; for `CC(C)c1cccc(C(C)C)c1`, “inactive”; for `Cc1c(C)c2c(c(C)c1O)CCC(C)(COc1ccc(CC3SC(=O)NC3=O)cc1)O2` (configuration not stated), “inactive”.
The same measure, in the same setting: for `CCC(C)N(C)C(=O)c1cc2ccccc2c(-c2ccccc2Cl)n1` (configuration not stated) the value was “inactive”; for `O=Cc1ccccc1C=O`, “inactive”; for `O=C(O)CN(CC(=O)O)CC(=O)O`, “inactive”.
Turning to `O=[Si]=O`, the molecule was classed as inactive.
On the same count and under the same terms, for `c1ccc2occc2c1` the value was “inactive”.
Still for that read-out and setting: for `CC(C)OC(=O)C(C)(C)Oc1ccc(C(=O)c2ccc(Cl)cc2)cc1` the value was “inactive”; for `Cc1ccc(-c2cc(C(F)(F)F)nn2-c2ccc(S(N)(=O)=O)cc2)cc1`, “inactive”.
`CCCCCCCCCC[N+](C)(C)[O-]`: the outcome was inactive.

One may read the AC50 as the concentration at which the activity in the assay is half-maximal.
